Measurements reported in the supplement of paper PMC7724964.

Tests used:
Test in all cases: phage ELISA signal ratio (GST-PRM binding over GST background); higher = stronger binding of peptide-phage to the PRM
[1] = molecular target: T1, ALDOA 1-364 Glycolytic (domain begin residue: 1, domain end residue: 364), P04075
T1 chain: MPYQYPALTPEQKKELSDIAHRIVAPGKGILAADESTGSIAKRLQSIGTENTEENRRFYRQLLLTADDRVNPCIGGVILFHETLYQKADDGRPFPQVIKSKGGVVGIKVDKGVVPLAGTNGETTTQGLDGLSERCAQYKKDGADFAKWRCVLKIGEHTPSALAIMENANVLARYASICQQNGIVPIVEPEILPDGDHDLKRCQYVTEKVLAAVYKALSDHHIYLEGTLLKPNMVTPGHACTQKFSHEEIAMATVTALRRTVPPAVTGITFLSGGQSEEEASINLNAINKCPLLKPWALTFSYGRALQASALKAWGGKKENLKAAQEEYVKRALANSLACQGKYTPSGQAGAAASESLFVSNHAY
Protocol: (§1)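 Phage-displayed random hexadecapeptides (Cys-free, flanked by invariant Gly linkers, fused to the M13 P8 major coat protein) were selected over 5 rounds against GST-fused human PRM domains. Individual clones from rounds 4-5 were tested by phage ELISA, and positive clones binding the target but not GST were sequenced. Values are the ELISA signal ratio of target over background (GST); the background signal is given separately.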

[2] = molecular target: T2, BTN1A1 285-479 SPRY (domain begin residue: 285, domain end residue: 479), Q13410
T2 chain: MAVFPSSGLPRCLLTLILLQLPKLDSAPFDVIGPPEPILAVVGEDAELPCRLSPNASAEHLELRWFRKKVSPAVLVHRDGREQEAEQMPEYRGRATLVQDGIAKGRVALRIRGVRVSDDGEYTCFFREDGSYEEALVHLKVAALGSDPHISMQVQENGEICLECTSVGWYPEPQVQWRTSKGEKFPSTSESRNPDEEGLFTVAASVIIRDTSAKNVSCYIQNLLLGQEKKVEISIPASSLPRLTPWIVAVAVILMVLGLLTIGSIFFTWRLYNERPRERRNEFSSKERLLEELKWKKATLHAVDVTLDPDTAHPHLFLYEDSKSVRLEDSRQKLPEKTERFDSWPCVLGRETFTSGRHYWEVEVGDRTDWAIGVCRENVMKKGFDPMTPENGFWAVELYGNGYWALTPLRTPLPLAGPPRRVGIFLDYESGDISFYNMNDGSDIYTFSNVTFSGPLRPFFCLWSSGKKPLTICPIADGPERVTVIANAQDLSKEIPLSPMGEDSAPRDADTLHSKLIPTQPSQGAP
Protocol: as §1

[3] = molecular target: T3, ARFGEF2 639-829 Sec7 (domain begin residue: 639, domain end residue: 829), Q9Y6D5
T3 chain: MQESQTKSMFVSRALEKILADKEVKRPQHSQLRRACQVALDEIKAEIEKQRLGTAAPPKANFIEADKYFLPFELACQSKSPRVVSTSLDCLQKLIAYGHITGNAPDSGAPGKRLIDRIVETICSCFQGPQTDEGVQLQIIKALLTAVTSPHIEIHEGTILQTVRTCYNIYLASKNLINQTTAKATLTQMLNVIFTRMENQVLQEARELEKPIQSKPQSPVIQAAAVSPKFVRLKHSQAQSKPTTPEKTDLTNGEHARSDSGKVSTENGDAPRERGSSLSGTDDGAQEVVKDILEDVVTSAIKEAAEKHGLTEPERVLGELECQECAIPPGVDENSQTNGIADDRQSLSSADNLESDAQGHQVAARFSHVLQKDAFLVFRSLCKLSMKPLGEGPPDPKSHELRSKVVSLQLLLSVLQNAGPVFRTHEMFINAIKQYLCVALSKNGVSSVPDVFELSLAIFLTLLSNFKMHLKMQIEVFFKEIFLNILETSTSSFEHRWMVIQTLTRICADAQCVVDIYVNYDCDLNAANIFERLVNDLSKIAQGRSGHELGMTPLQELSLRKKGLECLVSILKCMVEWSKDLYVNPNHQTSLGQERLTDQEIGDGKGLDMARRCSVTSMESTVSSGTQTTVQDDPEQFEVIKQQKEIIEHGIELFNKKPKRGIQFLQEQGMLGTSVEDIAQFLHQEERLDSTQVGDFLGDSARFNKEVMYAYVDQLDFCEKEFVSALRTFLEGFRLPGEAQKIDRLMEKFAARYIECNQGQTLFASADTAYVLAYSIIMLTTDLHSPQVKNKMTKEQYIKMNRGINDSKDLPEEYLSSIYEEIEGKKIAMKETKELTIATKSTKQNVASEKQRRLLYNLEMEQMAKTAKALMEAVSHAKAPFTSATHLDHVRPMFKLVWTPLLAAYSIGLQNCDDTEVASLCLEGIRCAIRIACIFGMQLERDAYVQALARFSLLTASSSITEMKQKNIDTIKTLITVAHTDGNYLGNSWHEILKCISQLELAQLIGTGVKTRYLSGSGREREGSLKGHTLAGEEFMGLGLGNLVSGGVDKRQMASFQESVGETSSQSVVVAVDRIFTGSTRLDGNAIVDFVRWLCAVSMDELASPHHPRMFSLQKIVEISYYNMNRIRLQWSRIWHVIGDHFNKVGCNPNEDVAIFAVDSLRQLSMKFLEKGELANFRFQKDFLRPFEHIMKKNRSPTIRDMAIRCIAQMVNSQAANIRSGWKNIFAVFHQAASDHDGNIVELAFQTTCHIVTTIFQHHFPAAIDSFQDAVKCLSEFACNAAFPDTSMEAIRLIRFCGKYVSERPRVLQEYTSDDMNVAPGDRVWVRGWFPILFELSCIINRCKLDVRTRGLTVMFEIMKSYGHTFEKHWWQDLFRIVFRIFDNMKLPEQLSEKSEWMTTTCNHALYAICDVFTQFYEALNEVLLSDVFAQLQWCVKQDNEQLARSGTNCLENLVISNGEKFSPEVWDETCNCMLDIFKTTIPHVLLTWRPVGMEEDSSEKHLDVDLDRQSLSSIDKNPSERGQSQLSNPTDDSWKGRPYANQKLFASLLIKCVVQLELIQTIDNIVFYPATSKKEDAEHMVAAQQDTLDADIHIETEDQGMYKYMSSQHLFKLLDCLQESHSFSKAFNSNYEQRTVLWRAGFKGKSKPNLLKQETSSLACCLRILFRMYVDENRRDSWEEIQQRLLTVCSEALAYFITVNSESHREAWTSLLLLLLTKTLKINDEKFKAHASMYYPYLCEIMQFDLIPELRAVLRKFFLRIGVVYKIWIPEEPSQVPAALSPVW
Protocol: as §1

[4] = molecular target: CBX3 109-173 Chromo_shadow (domain begin residue: 109, domain end residue: 173), Q13185
CBX3 109-173 Chromo_shadow (domain begin residue: 109, domain end residue: 173), Q13185, sequence (Q13185 whole entry): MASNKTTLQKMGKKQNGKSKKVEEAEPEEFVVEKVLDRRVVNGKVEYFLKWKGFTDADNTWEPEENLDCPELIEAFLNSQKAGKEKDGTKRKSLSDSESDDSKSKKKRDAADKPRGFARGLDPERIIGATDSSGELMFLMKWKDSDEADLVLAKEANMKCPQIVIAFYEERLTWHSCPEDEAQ
Protocol: as §1

[5] = molecular target: T4, CAPNS1 1-268 EF-hand_8+EF-hand_5 (domain begin residue: 1, domain end residue: 268), P04632
T4 chain: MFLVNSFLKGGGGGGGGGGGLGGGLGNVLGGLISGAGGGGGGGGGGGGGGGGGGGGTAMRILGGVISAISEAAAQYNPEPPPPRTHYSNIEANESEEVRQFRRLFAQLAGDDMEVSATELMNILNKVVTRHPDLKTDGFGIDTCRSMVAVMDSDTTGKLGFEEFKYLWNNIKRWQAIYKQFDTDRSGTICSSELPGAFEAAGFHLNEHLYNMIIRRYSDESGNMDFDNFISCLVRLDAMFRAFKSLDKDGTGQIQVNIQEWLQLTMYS
Protocol: as §1

[6] = molecular target: T5, ARID4A 568-634 Tudor-knot (domain begin residue: 568, domain end residue: 634), P29374
T5 chain: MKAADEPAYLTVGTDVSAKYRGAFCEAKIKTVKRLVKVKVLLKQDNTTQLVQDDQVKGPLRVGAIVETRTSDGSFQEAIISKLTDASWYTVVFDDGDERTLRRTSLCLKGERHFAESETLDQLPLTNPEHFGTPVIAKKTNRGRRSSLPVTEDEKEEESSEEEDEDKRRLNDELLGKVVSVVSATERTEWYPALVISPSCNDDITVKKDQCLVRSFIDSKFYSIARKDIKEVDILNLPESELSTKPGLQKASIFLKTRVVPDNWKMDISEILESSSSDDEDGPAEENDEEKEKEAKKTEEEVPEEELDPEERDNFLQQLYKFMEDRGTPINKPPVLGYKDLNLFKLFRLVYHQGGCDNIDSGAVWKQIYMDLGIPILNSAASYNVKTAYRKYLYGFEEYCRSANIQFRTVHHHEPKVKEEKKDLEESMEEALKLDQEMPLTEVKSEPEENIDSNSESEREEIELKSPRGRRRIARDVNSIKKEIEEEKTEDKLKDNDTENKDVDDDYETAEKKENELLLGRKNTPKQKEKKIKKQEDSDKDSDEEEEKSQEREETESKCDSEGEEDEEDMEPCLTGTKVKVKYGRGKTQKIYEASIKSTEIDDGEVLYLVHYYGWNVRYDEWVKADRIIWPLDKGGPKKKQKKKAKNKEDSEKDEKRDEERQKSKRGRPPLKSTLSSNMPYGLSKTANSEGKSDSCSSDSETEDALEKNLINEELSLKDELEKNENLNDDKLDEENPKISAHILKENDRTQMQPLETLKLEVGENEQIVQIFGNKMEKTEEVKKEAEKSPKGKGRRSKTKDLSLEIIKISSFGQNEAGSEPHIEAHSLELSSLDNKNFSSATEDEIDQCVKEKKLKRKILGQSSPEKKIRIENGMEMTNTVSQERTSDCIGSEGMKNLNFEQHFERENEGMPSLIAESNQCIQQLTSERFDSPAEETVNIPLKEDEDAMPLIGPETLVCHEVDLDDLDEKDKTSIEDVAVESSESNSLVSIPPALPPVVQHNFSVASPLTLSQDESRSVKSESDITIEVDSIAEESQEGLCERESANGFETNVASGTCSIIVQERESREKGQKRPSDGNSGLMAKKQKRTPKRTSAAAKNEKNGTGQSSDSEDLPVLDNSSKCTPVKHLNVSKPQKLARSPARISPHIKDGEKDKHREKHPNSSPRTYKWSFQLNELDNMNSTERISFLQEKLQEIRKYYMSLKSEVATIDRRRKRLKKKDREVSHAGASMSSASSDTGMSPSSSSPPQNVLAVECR
Protocol: as §1

[7] = molecular target: T6, TDRD1 261-449 TUDOR (domain begin residue: 261, domain end residue: 449), Q9BXT4
T6 chain: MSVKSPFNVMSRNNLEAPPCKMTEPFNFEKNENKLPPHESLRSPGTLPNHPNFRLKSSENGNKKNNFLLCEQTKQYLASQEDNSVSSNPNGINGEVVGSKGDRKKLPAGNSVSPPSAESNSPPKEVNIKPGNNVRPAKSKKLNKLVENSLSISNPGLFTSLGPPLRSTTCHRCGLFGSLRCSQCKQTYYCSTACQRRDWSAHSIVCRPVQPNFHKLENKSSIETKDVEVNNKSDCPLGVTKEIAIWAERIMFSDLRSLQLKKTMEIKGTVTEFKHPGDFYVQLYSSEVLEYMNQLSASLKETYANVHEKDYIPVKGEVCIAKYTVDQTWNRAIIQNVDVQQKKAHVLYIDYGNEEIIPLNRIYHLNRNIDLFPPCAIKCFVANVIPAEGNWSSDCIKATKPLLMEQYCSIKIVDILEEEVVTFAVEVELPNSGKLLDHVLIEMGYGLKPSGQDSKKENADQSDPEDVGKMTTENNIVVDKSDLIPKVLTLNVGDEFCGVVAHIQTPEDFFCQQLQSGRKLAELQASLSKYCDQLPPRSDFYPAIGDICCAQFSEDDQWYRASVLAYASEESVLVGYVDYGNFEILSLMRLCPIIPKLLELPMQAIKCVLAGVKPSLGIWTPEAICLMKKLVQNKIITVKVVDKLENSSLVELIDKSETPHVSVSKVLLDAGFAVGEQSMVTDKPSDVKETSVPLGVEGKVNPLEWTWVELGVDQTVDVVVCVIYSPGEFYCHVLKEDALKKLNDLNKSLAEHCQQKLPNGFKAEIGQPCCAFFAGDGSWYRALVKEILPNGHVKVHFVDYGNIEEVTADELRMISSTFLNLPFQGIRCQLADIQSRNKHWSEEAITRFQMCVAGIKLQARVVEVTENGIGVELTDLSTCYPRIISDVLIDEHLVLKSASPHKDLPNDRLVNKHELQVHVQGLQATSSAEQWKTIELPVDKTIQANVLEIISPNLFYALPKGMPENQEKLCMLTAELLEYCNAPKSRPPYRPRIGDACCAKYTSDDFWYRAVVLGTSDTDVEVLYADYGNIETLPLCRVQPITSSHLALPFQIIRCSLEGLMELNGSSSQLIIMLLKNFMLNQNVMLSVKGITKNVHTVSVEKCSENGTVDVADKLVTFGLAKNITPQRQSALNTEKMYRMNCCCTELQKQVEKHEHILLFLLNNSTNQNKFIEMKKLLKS
Protocol: as §1

B1: unnamed (peptide)
chain: MYDEWHMPDSYEVVVQ
In the case of B1, the “phage ELISA signal ratio” value [1] is reported as 19.3.

B2: unnamed (peptide)
chain: PKTGEPWHPWIPHWLA
B2 was tested, and the “phage ELISA signal ratio” value [2] was 8.34.

B3: unnamed (peptide)
chain: NEGERLWAVLKLWHEE
With B3 the “phage ELISA signal ratio” value [3] was 18.6.

B4: unnamed (peptide)
chain: GWWQSREYYMQDLMAS
For B4, the “phage ELISA signal ratio” value [2] was 5.49.

B5: unnamed (peptide)
chain: WIENWSVSPWDLTNPF
For B5, the “phage ELISA signal ratio” value [4] was 4.99.

B6: unnamed (peptide)
chain: YQQDLVDFLWNDLYAF
B6 was tested, and the “phage ELISA signal ratio” value [5] was 22.7.

B7: unnamed (peptide)
chain: DYMSHLFDTMSGVQFQ
In the case of B7, the “phage ELISA signal ratio” value [6] is reported as 6.29 and the “phage ELISA signal ratio” value [7] is reported as 8.02.
